Screening data: PubChem, National Center for Advancing Translational Sciences (NCATS)
Only some compounds are listed: those with a hit (about 6.9% of all), similar ones and a draw of the others.
SW480 rerep: induces DNA re-replication in SW480 colon adenocarcinoma cells | AID 624297 | Potency, µM (doses to about 46.1 µM), without a hit: top-dose re-replication activation, usual class: activators | 340,000 compounds, 1.8% hits | SW480 DNA re-replication, Hoechst DNA content imaging, 48 h; also: potency is read from the fitted curve at half-maximal effect; % of control where 0% means no effect; nearly all actives have a fitted effect of over 55% in size
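Per well, 250 cells were exposed to pinned compound for 48 hr. Nuclear DNA was visualised with Hoechst (40 min, 37 C) and total object intensity recorded by fluorescence scanning.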
IL1B secr inh: blocks inflammasome-driven IL-1 beta release | THP-1 LPS/ATP IL-1B secretion, AlphaLISA, 16 h; hits give low values | activity change, % at 57.5 µM | 360,000 compounds, 4.7% hits; in the data active = activity change below about -50%; inconclusive = mostly about -30% to -49%; also: % is scaled to controls: 0 for no effect and ±100 for the full control effect
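THP-1 cells pretreated 1 hr with compounds (up to 57.5 uM final), then stimulated with LPS (250 ng/mL final) plus ATP (1.25 mM final); secreted IL-1B measured by AlphaLISA after 16 hr, decreased signal indicating inhibition.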
Giardia killer: kills Giardia lamblia. activity change, % at 7.66 µM, hits read low. AID 540267. 340,000 compounds, 0.15% hits. Giardia lamblia trophozoite viability; in the data active = activity change below about -80%; inconclusive = between about -30% and that limit;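 also: parasites exposed to compound for two days anaerobically before the ATP read; % is scaled to controls: 0 for no effect and ±100 for the full control effect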
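Luminescent ATP signal served as the viability read-out, measured 15-30 min after adding ATP detection reagent to trophozoites that had been incubated with compounds for 48 hrs at 37 deg C anaerobically at 100 cells/well.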
Vif-APOBEC3G blk: inhibitors of Vif-APOBEC3G interaction | Q9HC16 | Potency, µM (doses to about 46.1 µM), without a hit: at the top dose activity, negative = active, most hits filed as inhibitors | HeLa A3G-eYFP + Vif (tagged APOBEC3G with the HIV-1 protein that degrades it), YFP fluorescence, overnight | 410,000 compounds, 0.076% hits; also: potency is read from the fitted curve at half-maximal effect; % is scaled to controls: 0 for no effect and ±100 for the full control effect; nearly all actives have a fitted effect of over 60% in size
Target sequence (Q9HC16 whole entry, looked up): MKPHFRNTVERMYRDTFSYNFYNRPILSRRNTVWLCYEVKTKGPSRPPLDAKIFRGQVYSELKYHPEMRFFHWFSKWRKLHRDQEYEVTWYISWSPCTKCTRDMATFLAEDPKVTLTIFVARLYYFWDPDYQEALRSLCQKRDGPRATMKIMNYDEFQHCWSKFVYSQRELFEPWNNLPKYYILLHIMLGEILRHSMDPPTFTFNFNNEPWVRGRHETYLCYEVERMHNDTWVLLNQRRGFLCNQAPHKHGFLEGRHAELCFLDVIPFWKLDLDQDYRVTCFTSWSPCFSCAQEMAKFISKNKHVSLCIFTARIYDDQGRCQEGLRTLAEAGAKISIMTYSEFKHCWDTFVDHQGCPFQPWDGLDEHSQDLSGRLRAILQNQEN
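Read-out is eYFP fluorescence (Ex 488/Em 500-530) from Vif-expressing HeLa A3G-eYFP cells; more signal means A3G escaped Vif-mediated degradation. Cells plated overnight, compound pinned in, incubated overnight at 37 deg C.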
Vif-APOBEC3F blk: blocks the Vif interaction with APOBEC3F. HeLa A3F-eYFP + Vif (tagged APOBEC3F with the HIV-1 protein that degrades it), YFP fluorescence increase. Potency, µM (titrated, usually from 46.1 µM), inactives show at the highest dose activity, negative = active. 390,000 compounds, 0.2% hits; also: potency is read from the fitted curve at half-maximal effect; % of control where 0% means no effect; nearly all actives have a fitted effect of over 65% in size
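HeLa cells stably expressing A3F-eYFP plus Vif, plated and incubated overnight at 37 deg C, then exposed to compounds overnight at 37 deg C. Blocked degradation read as raised yellow fluorescence (Ex 488/Em 500-530).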
MCF10A rereplic: induces DNA re-replication in MCF 10a normal breast cells | Potency, µM (series often up to 46.1 µM), for inactives: at the highest dose activity, positive = re-replication, hits mostly activators | 350,000 compounds, 2.9% hits | MCF 10A DNA re-replication, Hoechst nuclear intensity, 48 h; also: potency is read from the fitted curve at half-maximal effect; % of control where 0% means no effect; nearly all actives have a fitted effect of over 50% in size
* marks the source's active call; other numbers are inactive results; ? = inconclusive; · = no result shown. Unless noted, calls follow the shape of the dose curve; as a rule, active = well fitted curve in the direction sought with a large enough effect; inconclusive = small, poorly fitted or top-dose-only effect, or another doubt; inactive = no such curve, though single readings can be large; an effect the other way counts as inactive or inconclusive.

SMILES	SW480 rerep	IL1B secr inh	Giardia killer	Vif-APOBEC3G blk	Vif-APOBEC3F blk	MCF10A rereplic
O=C1S/C(=C/c2ccc(N3CCOCC3)o2)C(=O)N1Cc1c(F)cccc1Cl	?	0	-5	4µM*	?	?
COC(=O)c1ccccc1NC(=O)c1nc(S(=O)(=O)Cc2ccccc2)ncc1Cl	-4%	-16	11	0%	2%	?
Cc1ccc(NS(=O)(=O)c2cc([N+](=O)[O-])ccc2NNC(=S)Nc2cccc(Cl)c2)c(C)c1	·	-22	-3	2%	-19%	-4%
CC(OC(=O)c1cc(-c2cccnc2)nc2ccccc12)C(=O)Nc1ccc2ccccc2c1 (stereo not given)	2%	-8	7	-17%	-3%	16µM*
COc1ccc(O)c(C(=O)c2coc(=N)c(C(=O)Nc3ccc(SC(F)F)cc3)c2)c1	0%	-54*	-2	5%	13µM*	29%
C=Cc1ccc(Cn2c(=O)n(-c3cccc(C)c3)c(=O)c3c2c2cc(C)ccc2n3C)cc1	·	·	·	-1%	-3%	·
COc1cccc2c1cc1c(=O)n(CC(=O)N3CCN(c4ccccc4F)CC3)nc(C)n12	·	·	·	2%	-2%	·
Cc1cccc(CN2C(=O)N/C(=C/c3cc(C)n(-c4cc(C)ccn4)c3C)C2=O)c1	19%	-58*	-8	0%	-11%	?
CCN(CC)CCN(C(=O)/C=C/c1cccs1)c1nc2ccc(OC)cc2s1	-1%	11	37	4%	-1%	0%
COc1ccc(CCNCC2C(Oc3ccc(Cl)cc3)C(=O)N2c2ccccc2C)cc1OC (stereo not given)	5%	-73*	12	2%	6%	9%
CCCCn1c(CCl)nc2cc(S(=O)(=O)N3CCOCC3)ccc21	13µM*	·	18	1%	-8%	?
Cc1cccc2sc(N(CCN(C)C)C(=O)/C=C/c3cccs3)nc12	?	-93*	13	-10%	-10%	23µM*
CCC(C)CN1C(=O)CN(S(C)(=O)=O)CC1(C)C(=O)NCc1ccccc1 (stereo not given)	·	13	·	·	·	·
O=C(CC(c1ccccc1)c1cc(Br)ccc1O)NCC1(c2ccccc2)CCCC1 (stereo not given)	·	·	·	-9%	0%	·
CCOC(=O)c1cnc(-n2nc(C)cc2C)nc1NC1CCCCC1	?	-100*	6	-7%	?	21µM*
CCN(CC)S(=O)(=O)c1cc(C(=O)Nc2ccc(Cl)cn2)ccc1C	-4%	-54*	-14	0%	1%	10%
COc1ccc(Cl)cc1C(=O)NCc1nnnn1-c1ccccc1	·	·	·	6%	-6%	·
Cc1cc(Cl)ccc1C(=O)C1CCCN(C(=O)c2cscn2)C1 (stereo not given)	-31%	-5	-19	4%	-2%	19%
O=C(Nc1ccc(N2CCOCC2)cc1)c1ccc([N+](=O)[O-])o1	1.3µM*	-96*	-85*	?	16%	4.6µM*
COc1ccc(-c2csc(NC(=O)c3ccc(OCC(=O)N4CCOCC4)c(OC)c3)n2)cc1	1%	-79*	-7	-6%	13%	?
COc1ccc(CNc2ccc3c(c2)ncn3-c2ccccc2OC)cc1	?	-91*	-2	-1%	-3%	18%
CC[C@@H]1C(c2cccc(Cl)c2)=NN(c2ccc(Br)cc2)[C@H]1C(=O)N1CCOC1=O	10µM*	-66*	-14	?	-27%	1.3µM*
CN(C(=O)CSc1nnc(Nc2ccccc2)s1)c1c(N)n(Cc2ccccc2)c(=O)[nH]c1=O	-8%	1	-7	1%	0%	-13%
CCc1sc(-c2cc3cccc(OC)c3oc2=O)nc1-c1ccccc1	·	·	-17	-7%	·	·
Cc1cc2c(cc1C)CSC(c1ccccc1OC(=O)C(C)(C)C)SC2	7%	26	12	-11%	-2%	12µM*
SMILES	SW480 rerep	IL1B secr inh	Giardia killer	Vif-APOBEC3G blk	Vif-APOBEC3F blk	MCF10A rereplic
CCN(CC)c1sc(S(=O)(=O)c2ccccc2)nc1S(=O)(=O)c1ccc(C)cc1	·	·	·	-7%	2%	·
CC(C)c1noc(-c2ccccc2OCC(=O)Nc2cccc([N+](=O)[O-])c2)n1	·	·	·	1%	-5%	·
O=C(NNc1nccc(C(F)(F)F)n1)Nc1cccc(Cl)c1	-5%	-13	-2	-4%	2%	-11%
COc1ccc(C(=O)Nc2ccc(C)cc2C(=O)c2ccccc2)cc1	8%	-73*	-6	0%	-2%	6%
Cc1ccc(/C=C/C(=O)N2CCc3ccccc32)o1	-7%	-81*	-3	-41%	8%	14%
Cc1c(CC(=O)N2CCCCC2)c(=O)oc2cc3occ(C(C)(C)C)c3cc12	·	·	·	2%	2%	·
CCN(c1ccccc1)S(=O)(=O)c1cccc(C(=O)NCC(c2ccco2)N2CCCC2)c1 (stereo not given)	9%	-19	8	-1%	-16%	30%
O=C(NCc1cccnc1)c1sc2ccccc2c1Cl	-3%	-2	0	0%	-5%	-3%
Cc1cccc(N2CCN(C(=O)c3ccc(S(=O)(=O)N(C)c4ccccc4)cc3)CC2)c1C	10µM*	-18	-10	?	4%	5.2µM*
COc1ccc(C(=O)c2sc3nc(-c4ccccc4)ccc3c2N)cc1	21µM*	-26	-12	?	3.5µM*	3.7µM*
Nc1nonc1-n1nnc(C(=O)N/N=C/c2cccnc2)c1CSc1ccccc1	2%	-4	7	1%	1%	1%
COc1ccc(Cl)cc1NC(=O)c1ccc2c(c1)CCCN2S(C)(=O)=O	·	·	·	-2%	-10%	·
COc1ccc(-c2n[nH]c3c2CN(C(=O)c2ccc(OC)c(OC)c2)CC3)cc1	?	1	19	?	-8%	21µM*
O=S(=O)(NC1CCCCC1N1CCN(c2ccc(F)cc2)CC1)c1ccccc1 (stereo not given)	3%	19	-7	-2%	0%	26µM*
COc1ccc2c(c1)c1nnc(SCCN3CCOCC3)nc1n2C	·	·	10	·	·	·
CC(C)(C)C(=O)c1sc(Nc2ccccc2)nc1N	-1%	-71*	3	3%	-9%	-1%
COc1cccc(C2C3=C(N=c4s/c(=C\c5cccc(O)c5)c(=O)n42)c2ccccc2CC3)c1OC (stereo not given)	?	-57*	-4	-8%	-6%	9%
COc1ccc(-c2nn(-c3ccccc3)cc2C2NC(=O)NC(C)=C2C(=O)OC(C)C)cc1Cl (stereo not given)	·	·	·	-8%	2%	·
